From PubChem BioAssay (NCATS)
Inconclusive results are not listed. A call without a number means that no potency is given here. Activity calls are given as the source filed them. The call rests on the fitted dose curve; in most records, active means well fitted inhibition curve with a large enough effect; inconclusive means small, poorly fitted or top-dose-only effect; inactive means no such curve, though single readings can be large or run the other way.

Experiment: qHTS assay for measurement of the activity of small molecule inhibitors on Zika virus induced Caspase-3 activity in human iPSC derived neural progenitor cells (hNPCs) (AID 1224857); further: nearly all actives have a fitted effect of over 65% in size
Details: hNPCs ZIKV-induced caspase-3/7, Caspase-Glo luminescence, 6 h; series mostly up to 45.7 µM
Procedure, shortened: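 Quantitative HTS format: human iPSC neural progenitors, 1 h compound pretreatment, ZIKV 2 FFU/cell for 6 h at 37 C. Percent inhibition derived from luminescent caspase-3/7 signal between uninfected and infected controls.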

Row | Structure (SMILES) | Potency
1 | O=C(O)C1CCNCC1 | inactive
2 | Cc1cc2c(cc1Cl)N(C(=O)Nc1ccnc3ccccc13)CC2 | inactive
3 | C=CCn1c(=O)c2c(nc(-c3ccc(S(=O)(=O)O)cc3)n2C)n(C)c1=O | inactive
4 | O=c1cc(O)cc(/C=C/c2ccc(O)c(O)c2)o1 | inactive
5 | [Li+] | inactive
6 | N=C(N)c1ccccc1 | inactive
7 | CC(=O)/C(C)=N/O | inactive
8 | NC/C=C\C(=O)O | inactive
9 | CC(=O)O[C@H]1Cc2ccccc2N(C(N)=O)c2ccccc21 | inactive
10 | CN1CCC2(CCN3CCc4c(oc5ccccc45)C3C2)N(C)C1=O (stereo unspecified) | inactive
11 | O=C(O)c1cccnc1C(=O)O | inactive
12 | CCCCOc1cc(CC2CNC(=O)N2)ccc1OC (stereo unspecified) | inactive
13 | O=C(O)C1=CC(=C(c2ccc(O)c(C(=O)O)c2)c2ccc(O)c(C(=O)O)c2)C=CC1=O | inactive
14 | c1ccc(C(NCc2cccnc2)(c2ccccc2)c2ccccc2)cc1 | inactive
15 | CCN1C(=O)C=CC1=O | inactive
16 | C#CC(N)CCC(=O)O (stereo unspecified) | inactive
17 | CC(=O)N[C@@H](Cc1c[nH]c2ccccc12)C(=O)OCc1cc(C(F)(F)F)cc(C(F)(F)F)c1 | inactive
18 | NC(Cc1cccc(-c2ccccc2CP(=O)(O)O)c1)C(=O)O (stereo unspecified) | inactive
19 | CC(=O)O[C@H]1CC2(C)[C@@H](C[C@@H](O)[C@H]3[C@@]4(C)CC[C@@H](O)[C@@H](C)[C@@H]4CC[C@@]32C)C1=C(CCC=C(C)C)C(=O)O (stereo partly specified) | inactive

Row | Structure (SMILES) | Potency
20 | COc1ccccc1N1CCN(CCCNc2c(C)c(=O)n(C)c(=O)n2C)CC1 | inactive
21 | N[C@H]1CONC1=O | inactive
22 | COC(=O)C(C)(N)Cc1ccc(O)cc1 (stereo unspecified) | inactive
23 | Nc1ncnc2c1nc(Sc1ccc(Cl)cc1)n2[C@H]1OC2COP(=O)(O)O[C@@H]2C1O (stereo partly specified) | inactive
24 | CCN(CC)CCOC(=O)c1cc(Cl)c(N)cc1OC | inactive
25 | OC[C@H]1NC[C@@H](O)[C@@H]1O | inactive
26 | COc1ccc(CCN(C)CCc2ccc(OC)c(OC)c2)cc1OC | inactive
27 | CC(C)(CO)Cc1cc(C(C)(C)C)c(O)c(C(C)(C)C)c1 | inactive
28 | N[C@H](C(=O)O)[C@H](O)C(=O)O | inactive
29 | NCCNS(=O)(=O)c1cccc2c(Cl)cccc12 | inactive
30 | C[C@@]1(C2CCCC2)Cc2cc(OCC(=O)O)c(Cl)c(Cl)c2C1=O | inactive
31 | N#CC(C#N)=C(N)/C(C#N)=C/c1ccc(O)cc1 | inactive
32 | CCCn1c(=O)c(C)cn2nc(N)nc12 | inactive
33 | NC(=O)c1cc[n+](CC2=C(C(=O)O)N3C(=O)[C@@H](NC(=O)[C@@H](c4ccccc4)S(=O)(=O)[O-])[C@H]3SC2)cc1 | inactive
34 | O=C(O)/C=C/c1cnc[nH]1 | inactive
35 | CN(CC[C@@H](Oc1ccc(C(F)(F)F)cc1)c1ccccc1)CC(=O)O | inactive
36 | CN1CC(O)C(O)C(O)C1CO (stereo unspecified) | inactive
37 | CCCCCC[C@@H]([C@@H](C)O)n1cnc2c(N)ncnc21 | inactive
38 | Nn1nnc2ccccc21 | inactive

Experiment: qHTS assay for measurement of the activity of small molecule inhibitors on Zika virus induced Caspase-3 activity in human astrocytoma cells (AID 1224859)
Details: SNB-19 ZIKV-induced caspase-3/7, luminescence, 6 h; series mostly up to 45.7 µM
Procedure, shortened: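 Readout is luminescence from Caspase-Glo 3/7 added after a 6 h ZIKV infection (2 FFU/cell) of compound-pretreated (1 h) SNB-19 cells; data expressed as % inhibition versus uninfected and infected wells.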

Row | Structure (SMILES) | Potency
39 | O=C(O)C1CCNCC1 | inactive
40 | Cc1cc2c(cc1Cl)N(C(=O)Nc1ccnc3ccccc13)CC2 | inactive
41 | C=CCn1c(=O)c2c(nc(-c3ccc(S(=O)(=O)O)cc3)n2C)n(C)c1=O | inactive
42 | O=c1cc(O)cc(/C=C/c2ccc(O)c(O)c2)o1 | inactive
43 | [Li+] | inactive
44 | N=C(N)c1ccccc1 | inactive
45 | CC(=O)/C(C)=N/O | inactive
46 | NC/C=C\C(=O)O | inactive
47 | CC(=O)O[C@H]1Cc2ccccc2N(C(N)=O)c2ccccc21 | inactive
48 | CN1CCC2(CCN3CCc4c(oc5ccccc45)C3C2)N(C)C1=O (stereo unspecified) | inactive
49 | O=C(O)c1cccnc1C(=O)O | inactive
50 | CCCCOc1cc(CC2CNC(=O)N2)ccc1OC (stereo unspecified) | inactive
51 | O=C(O)C1=CC(=C(c2ccc(O)c(C(=O)O)c2)c2ccc(O)c(C(=O)O)c2)C=CC1=O | inactive
52 | c1ccc(C(NCc2cccnc2)(c2ccccc2)c2ccccc2)cc1 | inactive
53 | CCN1C(=O)C=CC1=O | inactive
54 | C#CC(N)CCC(=O)O (stereo unspecified) | inactive
55 | CC(=O)N[C@@H](Cc1c[nH]c2ccccc12)C(=O)OCc1cc(C(F)(F)F)cc(C(F)(F)F)c1 | inactive
56 | NC(Cc1cccc(-c2ccccc2CP(=O)(O)O)c1)C(=O)O (stereo unspecified) | inactive
57 | CC(=O)O[C@H]1CC2(C)[C@@H](C[C@@H](O)[C@H]3[C@@]4(C)CC[C@@H](O)[C@@H](C)[C@@H]4CC[C@@]32C)C1=C(CCC=C(C)C)C(=O)O (stereo partly specified) | inactive

Row | Structure (SMILES) | Potency
58 | COc1ccccc1N1CCN(CCCNc2c(C)c(=O)n(C)c(=O)n2C)CC1 | inactive
59 | N[C@H]1CONC1=O | inactive
60 | COC(=O)C(C)(N)Cc1ccc(O)cc1 (stereo unspecified) | inactive
61 | Nc1ncnc2c1nc(Sc1ccc(Cl)cc1)n2[C@H]1OC2COP(=O)(O)O[C@@H]2C1O (stereo partly specified) | inactive
62 | CCN(CC)CCOC(=O)c1cc(Cl)c(N)cc1OC | inactive
63 | OC[C@H]1NC[C@@H](O)[C@@H]1O | inactive
64 | COc1ccc(CCN(C)CCc2ccc(OC)c(OC)c2)cc1OC | inactive
65 | CC(C)(CO)Cc1cc(C(C)(C)C)c(O)c(C(C)(C)C)c1 | inactive
66 | N[C@H](C(=O)O)[C@H](O)C(=O)O | inactive
67 | NCCNS(=O)(=O)c1cccc2c(Cl)cccc12 | inactive
68 | C[C@@]1(C2CCCC2)Cc2cc(OCC(=O)O)c(Cl)c(Cl)c2C1=O | inactive
69 | N#CC(C#N)=C(N)/C(C#N)=C/c1ccc(O)cc1 | inactive
70 | CCCn1c(=O)c(C)cn2nc(N)nc12 | inactive
71 | NC(=O)c1cc[n+](CC2=C(C(=O)O)N3C(=O)[C@@H](NC(=O)[C@@H](c4ccccc4)S(=O)(=O)[O-])[C@H]3SC2)cc1 | inactive
72 | O=C(O)/C=C/c1cnc[nH]1 | inactive
73 | CN(CC[C@@H](Oc1ccc(C(F)(F)F)cc1)c1ccccc1)CC(=O)O | inactive
74 | CN1CC(O)C(O)C(O)C1CO (stereo unspecified) | inactive
75 | CCCCCC[C@@H]([C@@H](C)O)n1cnc2c(N)ncnc21 | inactive
76 | Nn1nnc2ccccc21 | inactive
